Results as given in PubChem BioAssay (NCI).
This is part of a sample that, as a whole, favours compounds with a hit. Of some 79,000 tested, about 15% had one in any assay. Calls of active or inactive are those of the source. Rule as the data show it: active = growth inhibition above about 70%; inactive = the rest.

Columns and labels:
[1] = NCI Yeast Anticancer Drug Screen. Data for the rad50 strain (AID 155);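 also: 0% = growth of vehicle-only cultures of the same strain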; settings: S. cerevisiae rad50 strain growth inhibition, hits give high values
Summary of the method: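 Cells are treated with compound, grown, and their growth is then scored against vehicle-only cultures of the same repair-deficient yeast strain.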

[2] = NCI Yeast Anticancer Drug Screen. Data for the mec2-1 strain (AID 157); settings: S. cerevisiae mec2-1 strain, hits give high values
Summary of the method: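 Yeast mec2-1 mutant treated with compound. Readout: growth inhibition vs vehicle controls.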

[3] = NCI Yeast Anticancer Drug Screen. Data for the sgs1 mgt1 strain (AID 161);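 also: 0% = growth of cultures given vehicle only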; settings: S. cerevisiae sgs1 mgt1 strain, hits give high values
Summary of the method: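 Test agents were incubated with a DNA-repair-mutant yeast strain. Growth was then read and compared against vehicle-treated controls.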

[4] = NCI Yeast Anticancer Drug Screen. Data for the cln2 rad14 strain (AID 165);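 also: 0% = growth equal to vehicle treated cultures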; settings: S. cerevisiae cln2 rad14 strain, hits give high values
Summary of the method: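 cln2 rad14 yeast strain; compound exposure; growth inhibition read vs vehicle controls.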

[5] = NCI Yeast Anticancer Drug Screen. Data for the bub3 strain (AID 167); settings: S. cerevisiae bub3 mutant strain, hits give high values
Summary of the method: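 Part of a panel of yeast mutants defective in DNA damage repair or cell cycle regulation. Each strain is grown with compound, and inhibition is calculated relative to solvent-treated cultures.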

[6] = NCI Yeast Anticancer Drug Screen. Data for the mlh1 rad18 strain (AID 175); settings: S. cerevisiae mlh1 rad18 strain growth inhibition, hits give high values
Summary of the method: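 Yeast w/ defined DNA-repair lesions; compound exposure; growth vs vehicle controls → % inhibition.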

[7] = at 5.0 µM (retest, dose inferred, filed as 0.5)
[8] = at 50.0 µM (retest, dose inferred, filed as 5.0)

Measured: growth inhibition

CCCCCCCCCCCCNC(=O)OCC(C)O (stereo not given) (tested in a mixture with another compound)
active: [1]; [7] 95% | [1]; [8] 97% | [1]; at 50.0 µM 98.2% | [2]; [7] 76% | [2]; [8] 93% | [2]; at 50.0 µM 96.6% | [3]; [7] 96% | [3]; [8] 98% | [3]; at 50.0 µM 98.9% | [4]; [7] 81% | [4]; [8] 88% | [4]; at 50.0 µM 97.9% | [5]; [7] 84% | [5]; [8] 74% | [5]; at 50.0 µM 99.4% | [6]; [7] 93% | [6]; [8] 91% | [6]; at 50.0 µM 98.5%

O=C1c2ccccc2C(=O)N1C(=NCc1ccccc1)c1ccccc1
inactive: [1]; [7] 7% | [1]; at 50.0 µM 64.2% | [2]; [7] 2% | [2]; [8] 68% | [2]; at 50.0 µM 63.4% | [3]; [7] 4% | [3]; [8] 42% | [3]; at 50.0 µM 64% | [4]; [7] 3% | [4]; [8] 64% | [4]; at 50.0 µM 5.55% | [5]; [7] -3% | [5]; [8] 66% | [5]; at 50.0 µM 55.2% | [6]; [7] 4%
active: [1]; [8] 70% | [6]; [8] 78% | [6]; at 50.0 µM 83.2%

O=C(NCCCl)N1CCC(CN=c2cc3n(-c4ccc(Cl)cc4)c4ccccc4nc-3cc2Nc2ccc(Cl)cc2)CC1
active: [1]; [8] 99% | [1]; at 50.0 µM 98.6% | [2]; [8] 99% | [2]; at 50.0 µM 98.5% | [3]; [8] 99% | [3]; at 50.0 µM 98.7% | [4]; [8] 99% | [4]; at 50.0 µM 98.3% | [5]; [8] 99% | [5]; at 50.0 µM 98.4% | [6]; [8] 98% | [6]; at 50.0 µM 99%
inactive: [1]; [7] -33% | [2]; [7] -5% | [3]; [7] -22% | [4]; [7] -56% | [5]; [7] -11% | [6]; [7] -34%

COc1ccc(N2CCN(CC(O)COc3cc4c(c5c3CCCC5)CCCC4)CC2)cc1 (stereo not given)
inactive: [1]; [7] 15% | [1]; at 50.0 µM 45.4% | [2]; [7] 17% | [3]; [7] 22% | [3]; at 50.0 µM 54.7% | [4]; [7] 6% | [5]; [7] 13% | [6]; [7] 9%
active: [1]; [8] 98% | [2]; [8] 98% | [2]; at 50.0 µM 99% | [3]; [8] 97% | [4]; [8] 98% | [4]; at 50.0 µM 84.2% | [5]; [8] 97% | [5]; at 50.0 µM 92% | [6]; [8] 96% | [6]; at 50.0 µM 77.6%

O=c1c2cc3ccccc3cc2c(=O)n2n1CC=CC2
inactive: [1]; [7] 8% | [1]; [8] 39% | [2]; [7] -1% | [2]; [8] 6% | [2]; at 50.0 µM 15.9% | [3]; [7] 9% | [3]; [8] 18% | [3]; at 50.0 µM 22% | [4]; [7] 4% | [4]; [8] 10% | [4]; at 50.0 µM 26.8% | [5]; [7] 2% | [5]; [8] -1% | [5]; at 50.0 µM -0.8% | [6]; [7] 25% | [6]; [8] 46% | [6]; at 50.0 µM 10.8%
active: [1]; at 50.0 µM 74.2%
